Laboratory results taken from PubChem BioAssay (NCI).
About 83,000 compounds went through this panel and 20% of them were active in at least one assay; those are over-represented in the sample as a whole.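 Percent growth is the endpoint: 0 to 100 indicates growth inhibition (40 means 60% inhibition), 0 means no net growth, and negative values indicate cell death.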 The source made the active and inactive calls. The calls were made as follows: active = growth percent below 10; inactive = the rest.

Test system: HL-60(TB) leukemia
Assay: NCI-60 one-dose screen, 48 h (100 = growth as untreated, 0 = no growth, -100 = all killed)
Details: 10 µM unless noted

| SMILES | growth |
| --- | --- |
| Cc1onc(-c2c(F)cccc2Cl)c1-c1ncc(-c2ccc(Br)cc2)o1 | 37.5% (inactive) |
| Cc1[nH]nc(C(N)=O)c1[N+](=O)[O-] | 129% (inactive) |
| N#CCc1ncc(-c2ccc(C(F)(F)F)cc2)c(NC2CCCCCC2)n1 | -28.4% [100 µM] (active) |
| FC(F)(F)c1ccc(Cn2cc(CSc3nc4ccccc4s3)nn2)cc1 | 97.9% (inactive) |
| COc1ccc(OC)c(/C=C2\Oc3cc(OCCCN4CCCC4)ccc3C2=O)c1 | 87.5% (inactive) |
| CCCCCCOc1ccc(/C=N/NC(N)=S)cc1 | 8.79% (active) |
| Nc1ncnc2c1c(-c1cccc(OCc3ccccc3)c1)cn2C1CC(CN2CCC2)C1 (stereo not given) | -51.5% (active) |
| N#CC1C(C#N)C(C(=O)c2ccc(Br)cc2)N2c3ccccc3C=CC12 (stereo not given) | 94.3% (inactive) |
| Cc1cc(C)n(CC(=O)Nc2ccc(-c3nc4ccccc4s3)cc2)n1 | 103% (inactive) |
| Cc1nn(-c2ccccc2)c2nc(Cl)c(C=O)c(-c3ccccc3)c12 | 95.8% (inactive) |
| Cc1ccccc1-n1nnc(C(=O)Nc2ccc(-c3ccccc3)cn2)c1C | 28.8% [50 µM] (inactive) |
| Cc1cc(C)c(O)c(C(=O)CC(Br)C(=O)O)c1 (stereo not given) | 79.8% (inactive) |
| CCCCNNC(=O)c1ccc(Br)cc1 | 18.3% (inactive) |
| O=C(Nc1ccc(-c2ccnc(Nc3ccc(N4CCOCC4)cc3)n2)cc1)[C@@H]1CCCN1 | 39.8% (inactive) |
| O=C(/C=C/c1ccc(Cl)cc1)/C=C/c1cc2ccccc2[nH]c1=O | 55.6% (inactive) |
| CCCCCCc1cc2cc(-c3nc4ccccc4[nH]3)c(=Nc3ccccc3C)oc2cc1O | 12.2% (inactive) |
| ClCc1c(Cl)c(Cl)c(Cl)c(CCl)c1Cl | 80.4% (inactive) |
| O=C1c2cccnc2C(=O)c2c1c(C(=O)OCCCN1CCCCC1)c1ccccn21 | -21.6% (active) |
| COC(=O)c1nc(-c2ccccc2)oc1S(=O)(=O)n1nc(C)cc1N | 7.17% (active) |
| O=C(NCCCO)c1cc(Cl)ccc1O | -13.5% (active) |

| SMILES | growth |
| --- | --- |
| COc1ccccc1CNCCCN1C(=O)c2ccc3c4c(ccc(c24)C1=O)C(=O)N(CCCCNCCCN)C3=O | -34.2% (active) |
| N#CCc1ccc([N+](=O)[O-])cc1 | 53.1% (inactive) |
| CCOC(=O)c1c2c(c(C)n1Cc1ccc(OC)cc1)-c1oncc1CC2 | 91.9% (inactive) |
| N#C/C=C(\c1ccc([N+](=O)[O-])cc1)n1nnc2cc(Cl)c(Cl)cc21 | 13.3% (inactive) |
| c1ccc2c3c([nH]c2c1)C(c1ccc(C2NCCc4c2[nH]c2ccccc42)cc1)NCC3 (stereo not given) | -63.2% (active) |
| O=S(=O)(NCCCNc1nccc(-c2c(-c3ccc(F)cc3)nc3sccn23)n1)c1ccc2ccccc2c1 | 34.8% (inactive) |
| Clc1cc(Cl)c2nc(-c3ccc(-c4ccc(/C=N/NC5=NCCN5)cc4)s3)cn2c1 | 98.4% (inactive) |
| CCCCCCCCCCCCCCCCNCCC[C@@H](C)[C@H]1CC[C@H]2[C@@H]3[C@H](OCCCN)C[C@@H]4C[C@H](OCCCN)CC[C@]4(C)[C@H]3C[C@H](OCCCN)[C@]12C | 4.5% (active) |
| COC(=O)c1ccc(=O)oc1 | 96.2% (inactive) |
| COc1ccc2c(c1)N(CCO)C1=C(C(=O)OC1)C2c1cccc(Br)c1 (stereo not given) | -26.3% (active) |
| COc1cc(-c2csc(NC(=O)Nc3cc(C(F)(F)F)cc(C(F)(F)F)c3)n2)cc(OC)c1OC | 12% (inactive) |
| CCOC(=O)n1cc(C2=C(c3cn(C)c4ccccc34)COC2=O)c2ccccc21 | -23.6% (active) |
| O=[N+]([O-])c1ccc(N=Nc2c(O)c(N=Nc3cc([N+](=O)[O-])cc([N+](=O)[O-])c3O)cc(N=Nc3cc(S(=O)(=O)O)cc4cc(S(=O)(=O)O)cc(O)c34)c2O)cc1 | 87.2% (inactive) |
| CCN(CC)CCCN1C(=O)c2c(c(C)c3c(oc4ccc(O)cc43)c2C)C1=O | -5.12% (active) |
| O=C1OCC2=C1C(c1cccc(Br)c1)c1cc3c(cc1N2CCO)OCCO3 (stereo not given) | -23.7% (active) |
| Cc1ccc(-c2cc(-c3ccccc3)n(-c3ccccc3)n2)cc1 | 98.5% (inactive) |
| COC(=O)c1c(C)nc(C)c2c1C(=O)C(Br)=C(NCCCCO)C2=O | 24.1% (inactive) |
| CCN(Cc1ccccc1)C1CCN(Cc2cc(Br)ccc2O)CC1 | 50.1% (inactive) |
| Clc1ccc(-c2n[nH]c3c2Cc2ccccc2-3)cc1Cl | 100% (inactive) |
| CCN1CCN(CCNc2nccc(-c3c(-c4ccc(F)c(OC)c4)nc4sccn34)n2)S1(=O)=O | 89.1% (inactive) |
